From ChEMBL document CHEMBL3988442, “University of Dundee, Small-Polar-MMV Screening Library” (2021)

These molecules were tested against AMP-activated protein kinase, AMPK (Homo sapiens) (UniProt P54646+O43741+P54619+Q9UGJ0+Q9Y478+Q13131+Q9UGI9) (assay: AMP-dependent Kinase enzyme assay. An in vitro enzyme assay that detects ADP turnover that is directly proportional to AMPK activity. This uses naive AMPK that is activated during the assay with MK-8722). Conditions: 30 µM.
Assay type: functional
Parameters: scale not given: direction of the effect not stated beside the values

Row | Structure (SMILES) | Percent Effect [%]
1 | Cc1cccn2cc(CN3CCC(N4CCN(C)C4=O)CC3)nc12 | 0.324
2 | CS(=O)(=O)NC(=O)c1ccn(-c2ccccc2Cl)n1 | 9.09
3 | CN(C)S(=O)(=O)N1CCC(C(O)c2ccc(Cl)cc2)CC1 (centres undefined) | 4.77
4 | Cc1nc(C)n(CCC(=O)NCC2CCCOC2)n1 (centres undefined) | 10.8
5 | O=C(COC1CCCC1)NCc1ccc(O)c(F)c1 | 8.07
6 | CCCn1cc(CN2CCOCC2c2[nH]ncc2C)cn1 (centres undefined) | 14.3
7 | CCc1nc(C)c(CN2CCOC(Cc3cccc4ccccc34)C2)[nH]1 (centres undefined) | -0.756
8 | Cc1nnc(CN(C)CC(=O)N2CCCN(C3CCCC3)CC2)n1C | -11.4
9 | CCn1cnnc1CN(C)C(=O)c1cc(COc2cccc(F)c2)[nH]n1 | -0.905
10 | CCC(=O)Nc1cccc(OCC(=O)N2CC=CC2C(C)C)c1 (centres undefined) | -4.81
11 | COc1ccc(C(=O)N2CCN(C(=O)CCCc3cn[nH]c3)CC2)cc1 | 3.5
12 | CC(C(=O)Nc1nccs1)N(C)Cc1cccc(C#N)c1 (centres undefined) | 8.51
13 | COC(=O)c1ccc(Cn2cnc(C#N)n2)cc1 | 1.34
14 | Cc1nc(CN2CCC(c3cc(N4CCCC4)ncn3)CC2)cs1 | 2.88
15 | COc1ccc2c(c1)OCC(C(=O)NCc1nc3c(s1)CCCC3)C2 (centres undefined) | 8.94
16 | CS(=O)(=O)CC1(CNc2c(C#N)cnc3ccc(Cl)cc23)CC1 | 5.05
17 | CN(C)Cc1cn(-c2ccccc2C(=O)NCCC2CCCN2C)cn1 (centres undefined) | -16.8
18 | CN(Cc1ccc(F)cc1)Cc1cc2c(cc1Br)OCCO2 | -2.13
19 | O=C(C1COCCO1)N1CCN(CC(F)(F)F)c2ccccc21 (centres undefined) | 12.8
20 | Cc1nsc(C(=O)NCCCc2ccccc2)n1 | 1.51

Row | Structure (SMILES) | Percent Effect [%]
21 | CN(Cc1cc[nH]n1)C(=O)c1ccc2c(c1)nc(N1CC[C@H](O)C1)n2C | 19.9
22 | Cc1ccc(CCc2nc(C3CCOC3)no2)o1 (centres undefined) | 10.1
23 | CCc1nc2n(n1)CC(NCc1nc3ccccc3nc1C)CC2 (centres undefined) | -2.35
24 | Cn1nccc1CN1CCOC(c2cccc(Nc3ccccn3)n2)C1 (centres undefined) | 5.54
25 | Cc1ncsc1CCC(=O)N(C)Cc1nc2ccccc2n1C | 0.381
26 | O=C1NCCN(C(=O)CCN2CCCO2)C1c1cccc(F)c1 (centres undefined) | -5.73
27 | COc1ncc(NCc2ccc(C#N)cc2)cc1C(N)=O | 2.92
28 | CNC(=O)CNC(=O)NCc1cc2c(s1)CCC(C)(C)C2 | -2.89
29 | CN(CCc1ccccn1)C(=O)Nc1cccnc1-n1cccn1 | -3.54
30 | O=C(C1CC1)N1CCCCCC1C1CCN(c2ncccn2)CC1 (centres undefined) | -6.9
31 | CCS(=O)(=O)N1Cc2ccccc2CC1C(=O)OCc1cc(C)no1 (centres undefined) | 5.87
32 | O=C(CCn1cccn1)N1CCC(c2nnc(-c3ccsc3)o2)CC1 | 4.17
33 | Cc1ccc(CNCc2cccc(NC(=O)CCN3CCOCC3)c2)s1 | -4.09
34 | CCCN(CC(=O)NC)C(=O)c1ccc(-c2nc(C)cs2)cc1 | 1.67
35 | COc1coc(CN2CCCC3(CCC(=O)N(C4CC4)C3)C2)cc1=O (centres undefined) | -2.13
36 | O=C(CC1=CSC2=NCCN12)N1CCCC(CCc2cccc(F)c2)C1 (centres undefined) | 13.4
37 | CC(=O)N1CCCC(C(=O)NCCc2ccc(F)c(Br)c2)C1 (centres undefined) | 9.28
38 | CSc1nccc(N2CCC(NCc3ccc4c(c3)OCO4)CC2)n1 | 15
39 | Cc1nc2sccn2c1CN(CCCN(C)C)Cc1ccccn1 | 3.1
